Inconclusive results are not listed. Calls of active or inactive are those of the source. Rule for the calls, unless noted: active = hit-call score of the fitted dose curve at least 0.9, where 1 is the maximum; inactive = score below 0.9.
Legend:
[1] = biological target: Steroid hormone receptor ERR1 (Homo sapiens) (UniProt P11474); assay: ATG_ERRa_TRANS: Attagene TRANS-FACTORIAL HepG2 Assay for human Estrogen-Related Receptor alpha (ERRa) (AID 2282971; active = hit-call score of the fitted dose curve at least 0.9, where 1 is the maximum); settings: HepG2 Attagene TRANS reporter, ERRa transactivation
How it was run: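 Reporter transcript induction was quantified by RT-PCR and capillary electrophoresis of FAM-labelled, HpaI-cut products after 24 h treatment of HepG2 cells carrying transiently transfected GAL4-UAS reporter units and an exogenous ERRa-Gal4 fusion; activity scored as increase over DMSO.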

[2] = biological target: Bile acid receptor (Homo sapiens) (UniProt Q96RI1); assay: ATG_FXR_TRANS: Attagene TRANS-FACTORIAL HepG2 Assay for Farnesoid X Receptor (FXR) (AID 2282979; active = hit-call score of the fitted dose curve at least 0.9, where 1 is the maximum;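 note: hits raise reporter mRNA above DMSO so AC50 marks FXR activation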); settings: HepG2 Attagene TRANS FXR-GAL4 reporter transcription
How it was run: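 Transient transfection of HepG2 with multiplexed GAL4-UAS reporter units; exogenous FXR-GAL4 chimera. Dose 24 h → TriZol RNA → oligo(dT) RT → PCR, 6-FAM primer extension, HpaI cut → CE. Gain vs DMSO.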

[3] = biological target: Nuclear receptor subfamily 1 group I member 3 (Homo sapiens) (UniProt Q14994); assay: ATG_CAR_TRANS: Attagene TRANS-FACTORIAL HepG2 Assay for human Constitutive Androstane Receptor (CAR) (AID 2282969; active = hit-call score of the fitted dose curve at least 0.9, where 1 is the maximum;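 note: activators raise reporter mRNA above DMSO so AC50 marks induction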); settings: HepG2 Attagene TRANS-FACTORIAL CAR reporter
How it was run: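 HepG2 cells transiently transfected with GAL4-UAS reporter units; TRANS format reads activity of exogenous chimeric NR-Gal4 protein. After 24 h dosing, reporter mRNA quantified by RT-PCR, 6-FAM labelling and capillary electrophoresis; gain of signal fitted against DMSO.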

[4] = read-out: TIMP metallopeptidase inhibitor 1 (TIMP1), TIMP1 (gene 7076); assay: BSK_hDFCGF_TIMP1: BioMAP Diversity Plus: hDFCGF Assay for TIMP metallopeptidase inhibitor 1 (TIMP1) Biomarker Activity (AID 2283062); settings: primary human foreskin fibroblasts; actives raise or lower the signal
How it was run: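 Human skin fibroblasts (primary), hDFCGF system; compound exposure 24 h; TIMP-1 by ELISA; bidirectional fit vs DMSO negative control; overt cytotoxicity by SRB in parallel wells.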

[5] = read-out: Plasminogen activator inhibitor-1 (PAI1), SERPINE1 (gene 5054); assay: BSK_hDFCGF_PAI1: BioMAP Diversity Plus: hDFCGF Assay for Plasminogen activator inhibitor-1 (PAI1) Biomarker Activity (AID 2283066); settings: primary human foreskin fibroblasts; actives raise or lower the signal
How it was run: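 Human foreskin fibroblasts in the hDFCGF system were dosed with compound for 24 h; PAI-1 was quantified by ELISA. Bidirectional curve fitting used DMSO as negative control and baseline.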

[6] = read-out: Interferon-gamma inducible Protein 10 (IP10), CXCL10 (gene 3627); assay: BSK_KF3CT_IP10: BioMAP Diversity Plus: KF3CT Assay for Interferon-gamma inducible Protein 10 (IP10) Biomarker Activity (AID 2283068); settings: primary human keratinocytes with fibroblasts; actives raise or lower the signal
How it was run: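 ELISA read-out of IP-10 after 24 h chemical dosing of human skin primary co-culture (keratinocytes, foreskin fibroblasts). Gain or loss of signal relative to DMSO, bidirectional curve fit.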

[7] = BSK_KF3CT_SRB: Viability Assessment in the BioMAP Diversity Plus: KF3CT Assay (AID 2283069); settings: primary human keratinocytes with fibroblasts;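 note: total protein by sulforhodamine B staining as a cytotoxicity measure; fitted for both signal gain and loss against DMSO baseline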
How it was run: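 Human keratinocyte and foreskin fibroblast co-culture exposed to chemical for 24 h. Total protein measured in parallel cultures by 0.1% sulforhodamine B staining after 10% TCA fixation, read at 560 nm; bidirectional fit relative to DMSO.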

[8] = read-out: Interleukin-1 alpha (IL1a), IL1A (gene 3552); assay: BSK_KF3CT_IL1a: BioMAP Diversity Plus: KF3CT Assay for Interleukin-1 alpha (IL1a) Biomarker Activity (AID 2283070); settings: primary human keratinocytes with fibroblasts; actives raise or lower the signal
How it was run: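 Primary human keratinocyte plus foreskin fibroblast co-culture, dosed and measured at 24 h in 96-well plates. IL-1a level quantified by ELISA; bidirectional fit relative to DMSO.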

[9] = read-out: TIMP metallopeptidase inhibitor 2 (TIMP2), TIMP2 (gene 7077); assay: BSK_KF3CT_TIMP2: BioMAP Diversity Plus: KF3CT Assay for TIMP metallopeptidase inhibitor 2 (TIMP2) Biomarker Activity (AID 2283071); settings: primary human keratinocytes with fibroblasts; actives raise or lower the signal
How it was run: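 Human primary keratinocyte/foreskin fibroblast co-culture dosed with chemical and sampled at 24 h. TIMP-2 levels quantified by ELISA; bidirectional fitting against DMSO negative control as baseline.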

[10] = read-out: Matrix Metallopeptidase 9 (MMP9), MMP9 (gene 4318); assay: BSK_KF3CT_MMP9: BioMAP Diversity Plus: KF3CT Assay for Matrix Metallopeptidase 9 (MMP9) Biomarker Activity (AID 2283074); settings: primary human keratinocytes with fibroblasts; actives raise or lower the signal;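 for AC50: MMP9 protein level quantified by ELISA in the co-culture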
How it was run: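 Human keratinocyte and foreskin fibroblast co-culture exposed to chemicals for 24 h; MMP9 biomarker measured by ELISA, bidirectional fitting relative to DMSO; cytotoxicity tracked by SRB total protein staining in parallel cultures.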

[11] = read-out: urokinase plasminogen activator (uPA), PLAU (gene 5328); assay: BSK_KF3CT_uPA: BioMAP Diversity Plus: KF3CT Assay for urokinase plasminogen activator (uPA) Biomarker Activity (AID 2283075); settings: primary human keratinocytes with fibroblasts; actives raise or lower the signal
How it was run: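 Primary human keratinocyte/foreskin fibroblast co-culture exposed to chemical; uPA measured by ELISA at 24 h. Bidirectional fit versus DMSO, with parallel SRB total-protein staining for cytotoxicity.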

[12] = BSK_LPS_SRB: Viability Assessment in the BioMAP Diversity Plus: LPS Assay (AID 2283079); settings: primary human HUVEC with PBMC;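 note: total protein by sulforhodamine B absorbance as a cytotoxicity measure; measured one day after compound addition; fitted in both directions against DMSO so loss or gain of signal counts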
How it was run: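 Readout is SRB absorbance at 560 nm (0.1% stain, TCA-fixed parallel cultures) as a total-protein cytotoxicity measure. Cells: primary human umbilical vein endothelium plus peripheral blood mononuclear cells, 24 h after chemical exposure; DMSO served as baseline.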

[13] = read-out: Tumor necrosis factor (Homo sapiens) (UniProt P01375); assay: BSK_LPS_TNFa: BioMAP Diversity Plus: LPS Assay for Tumour Necrosis Factor alpha (TNFa) Biomarker Activity (AID 2283085); settings: primary human HUVEC with PBMC; actives raise or lower the signal
How it was run: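 Human umbilical vein endothelial cells co-cultured with PBMC were exposed to test chemical and TNFa measured by ELISA 24 h after dosing. Bidirectional curve fitting was done relative to DMSO as negative control and baseline.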

[14] = read-out: Vascular cell adhesion molecule 1 (VCAM1), VCAM1 (gene 7412); assay: BSK_LPS_VCAM1: BioMAP Diversity Plus: LPS Assay for Vascular cell adhesion molecule 1 (VCAM1) Biomarker Activity (AID 2283086); settings: primary human HUVEC with PBMC; actives raise or lower the signal
How it was run: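 Human umbilical vein endothelial cells co-cultured with peripheral blood mononuclear cells under LPS stimulation were exposed to test chemical for 24 h. VCAM-1 levels were then measured by ELISA, with bidirectional curve fitting relative to DMSO as negative control and baseline.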

CD38, CD38 (gene 952) = assay: BSK_SAg_CD38: BioMAP Diversity Plus: SAg Assay for CD38 Biomarker Activity (AID 2283087); settings: primary human HUVEC with PBMC; actives raise or lower the signal
How it was run: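 Fluorescence ELISA of cell-surface CD38 served as the read-out, with either increase or decrease fitted against DMSO controls. Cells were a human umbilical vein endothelium plus PBMC co-culture under SEB/TSST-1 stimulation, measured 24 h after dosing.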

[15] = read-out: Monocyte Chemoattractant Protein-1 (MCP1), CCL2 (gene 6347); assay: BSK_SAg_MCP1: BioMAP Diversity Plus: SAg Assay for Monocyte Chemoattractant Protein-1 (MCP1) Biomarker Activity (AID 2283090); settings: primary human HUVEC with PBMC; actives raise or lower the signal
How it was run: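 MCP-1 levels in the endothelial–PBMC SAg co-culture were quantified by ELISA at 24 h post-dosing; both increases and decreases versus DMSO scored. Cytotoxicity monitored by SRB total protein in parallel cultures.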

[16] = read-out: Monokine induced gamma interferon (MIG), CXCL9 (gene 4283); assay: BSK_SAg_MIG: BioMAP Diversity Plus: SAg Assay for Monokine induced gamma interferon (MIG) Biomarker Activity (AID 2283092); settings: primary human HUVEC with PBMC; actives raise or lower the signal
How it was run: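 Endothelial cells and PBMC were co-cultured, exposed to test chemicals, and sampled 24 h later. MIG was measured by ELISA, and responses were fitted in both directions relative to DMSO.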

[17] = BSK_SAg_Proliferation: Cell Proliferation Assessment in the BioMAP Diversity Plus: SAg Assay (AID 2283095); settings: primary human HUVEC with PBMC;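 note: relative cell number as total protein by SRB absorbance in sub-confluent culture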
How it was run: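 Human umbilical vein endothelial cells co-cultured with peripheral blood mononuclear cells; total protein measured by sulforhodamine B staining (0.1% SRB after 10% TCA fixation), absorbance at 560 nm, at 96 h. Bidirectional fit against DMSO baseline.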

[18] = BSK_SAg_SRB: Viability Assessment in the BioMAP Diversity Plus: SAg Assay (AID 2283096); settings: primary human HUVEC with PBMC;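 note: cells read one day after compound addition; hits may be either gain or loss of signal compared with DMSO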
How it was run: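 Human umbilical vein endothelial cells co-cultured with PBMC, read 24 h after compound dosing. Total protein measured by sulforhodamine B staining (0.1% SRB after 10% TCA fixation, absorbance 560 nm); bidirectional fit versus DMSO baseline.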

[19] = read-out: Collagen I, COL1A1 (gene 1277); assay: BSK_hDFCGF_CollagenI: BioMAP Diversity Plus: hDFCGF Assay for Collagen I Biomarker Activity (AID 2284250); settings: primary human foreskin fibroblasts
How it was run: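 Primary human foreskin fibroblasts (hDFCGF system) exposed to chemical for 24 h; Collagen I measured by ELISA. Activity fitted in the positive direction relative to DMSO baseline, with SRB total-protein staining in parallel cultures for overt cytotoxicity.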

Chain of Steroid hormone receptor ERR1 (Homo sapiens) (P11474 whole entry, looked up, the tested form may be a part): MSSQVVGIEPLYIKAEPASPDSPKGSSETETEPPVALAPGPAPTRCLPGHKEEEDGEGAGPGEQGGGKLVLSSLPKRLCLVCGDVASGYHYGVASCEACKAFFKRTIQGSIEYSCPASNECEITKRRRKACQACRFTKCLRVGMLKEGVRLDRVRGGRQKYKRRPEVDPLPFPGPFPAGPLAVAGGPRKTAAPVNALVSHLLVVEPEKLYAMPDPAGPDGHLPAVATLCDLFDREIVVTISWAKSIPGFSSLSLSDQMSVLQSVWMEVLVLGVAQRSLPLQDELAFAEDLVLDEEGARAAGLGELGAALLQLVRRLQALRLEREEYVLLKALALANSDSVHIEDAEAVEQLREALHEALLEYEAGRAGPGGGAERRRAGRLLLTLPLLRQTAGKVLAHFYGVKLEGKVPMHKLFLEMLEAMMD
Chain of Bile acid receptor (Homo sapiens) (Q96RI1 whole entry, looked up, the tested form may be a part): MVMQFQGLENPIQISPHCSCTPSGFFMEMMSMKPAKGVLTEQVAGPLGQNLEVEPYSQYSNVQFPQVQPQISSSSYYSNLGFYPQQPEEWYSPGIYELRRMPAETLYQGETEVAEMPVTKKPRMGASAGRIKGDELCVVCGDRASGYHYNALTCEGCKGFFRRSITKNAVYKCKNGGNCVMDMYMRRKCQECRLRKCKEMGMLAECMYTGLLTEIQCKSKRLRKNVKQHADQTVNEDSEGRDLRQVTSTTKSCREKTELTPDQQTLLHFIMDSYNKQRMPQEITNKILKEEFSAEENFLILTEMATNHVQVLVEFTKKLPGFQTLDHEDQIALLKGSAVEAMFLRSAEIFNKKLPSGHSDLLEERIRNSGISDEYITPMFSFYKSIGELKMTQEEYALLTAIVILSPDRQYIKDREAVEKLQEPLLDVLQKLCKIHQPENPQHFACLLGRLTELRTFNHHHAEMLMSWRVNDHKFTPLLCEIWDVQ
Chain of Tumor necrosis factor (Homo sapiens) (P01375 whole entry, looked up): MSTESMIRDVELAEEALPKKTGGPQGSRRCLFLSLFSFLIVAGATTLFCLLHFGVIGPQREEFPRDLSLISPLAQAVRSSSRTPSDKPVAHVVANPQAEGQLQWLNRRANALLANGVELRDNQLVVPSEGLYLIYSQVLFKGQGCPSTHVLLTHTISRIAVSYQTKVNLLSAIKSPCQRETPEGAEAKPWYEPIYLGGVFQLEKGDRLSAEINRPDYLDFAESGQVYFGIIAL
Chain of Nuclear receptor subfamily 1 group I member 3 (Homo sapiens) (Q14994 whole entry, looked up, the tested form may be a part): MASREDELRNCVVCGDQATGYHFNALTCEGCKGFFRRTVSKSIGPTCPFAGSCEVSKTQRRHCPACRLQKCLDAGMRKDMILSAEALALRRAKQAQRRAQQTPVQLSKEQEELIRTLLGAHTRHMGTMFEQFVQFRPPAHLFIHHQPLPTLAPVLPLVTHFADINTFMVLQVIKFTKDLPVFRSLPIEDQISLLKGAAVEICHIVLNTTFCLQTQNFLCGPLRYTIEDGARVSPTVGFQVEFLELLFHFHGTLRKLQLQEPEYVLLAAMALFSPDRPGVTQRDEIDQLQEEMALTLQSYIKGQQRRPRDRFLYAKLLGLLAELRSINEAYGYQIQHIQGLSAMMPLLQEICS

SMILES: CCC(C)C1N=C(C)C(C)S1 (centres undefined)
- outcome [1]: inactive

SMILES: CN(C)N=Nc1ccccc1
- outcome [1]: inactive

SMILES: C=CCOC(=O)C(=C)C
- outcome [1]: inactive

SMILES: O=C1NC(=O)[C@@H]2CC=CC[C@H]12
- outcome [1]: inactive
- outcome [2]: inactive

SMILES: CCO[Si](OCC)(OCC)c1ccccc1
- outcome [1]: inactive

SMILES: CCCCNC(N)=O
- outcome [3]: inactive
- outcome [1]: inactive
- outcome [2]: inactive

SMILES: CCC[Si](OC(C)=O)(OC(C)=O)OC(C)=O
- outcome [4]: inactive
- outcome [5]: inactive
- outcome [6]: inactive
- outcome [7]: inactive
- outcome [8]: inactive
- outcome [9]: inactive
- outcome [10]: inactive
- outcome [11]: inactive
- outcome [12]: inactive
- outcome [13]: inactive
- outcome [14]: inactive
- outcome (CD38, CD38 (gene 952)): inactive
- outcome [15]: inactive
- outcome [16]: inactive
- outcome [17]: inactive
- outcome [18]: inactive
- outcome [19]: inactive

SMILES: COc1cc(CNC(=O)CCCC/C=C/C(C)C)ccc1O
- outcome [4]: inactive
- outcome [5]: inactive
- outcome [6]: inactive
- outcome [7]: inactive
- outcome [8]: inactive
- outcome [9]: inactive
- outcome [10]: inactive
- outcome [11]: inactive
- outcome [12]: inactive
- outcome [13]: inactive
- outcome [14]: inactive
- outcome (CD38, CD38 (gene 952)): inactive
- outcome [15]: inactive
- outcome [16]: inactive
- outcome [17]: inactive
- outcome [18]: inactive
- outcome [19]: inactive

SMILES: [O-][n+]1ccc(Cl)cc1
- outcome [2]: inactive

SMILES: CC1=C(CC(=O)O)c2cc(F)ccc2/C1=C\c1ccc(S(C)=O)cc1 (centres undefined)
- outcome [3]: inactive

SMILES: CCCCCCCCCC/C=C/C1CC(=O)OC1=O (centres undefined)
- outcome [2]: inactive
- outcome [4]: inactive
- outcome [5]: inactive
- outcome [6]: inactive
- outcome [7]: inactive
- outcome [8]: inactive
- outcome [9]: inactive
- AC50 [10]: 27.7 µM (active)
- outcome [11]: inactive
- outcome [12]: inactive
- outcome [13]: inactive
- outcome [14]: inactive
- outcome (CD38, CD38 (gene 952)): inactive
- outcome [15]: inactive
- outcome [16]: inactive
- outcome [17]: inactive
- outcome [18]: inactive

SMILES: CC/C=C/CCO
- outcome [2]: inactive

SMILES: CC[N+](CC)(CC(=O)Nc1c(C)cccc1C)Cc1ccccc1
- outcome [4]: inactive
- outcome [5]: inactive
- outcome [6]: inactive
- outcome [7]: inactive
- outcome [8]: inactive
- outcome [9]: inactive
- outcome [10]: inactive
- outcome [11]: inactive
- outcome [12]: inactive
- outcome [13]: inactive
- outcome [14]: inactive
- outcome (CD38, CD38 (gene 952)): inactive
- outcome [15]: inactive
- outcome [16]: inactive
- outcome [17]: inactive
- outcome [18]: inactive

From PubChem BioAssay (EPA / NIEHS)
